In the library only some 7% were active in any assay of this set; here they are far more common.
DRD3 antagonist: qHTS of D3 Dopamine Receptor Antagonist: qHTS; D3R cells, DiscoveRx beta-arrestin luminescence, antagonist mode; active compounds read low; max response, negative = inhibition, %; actives 2.5% (n = 360,000); AID 652054, 2013; in the data active = max response below about -50%; inconclusive = no clear call, values can overlap the other calls; also: % is scaled to controls: 0 for no effect and ±100 for the full control effect
Target sequence (P35462 whole entry, looked up): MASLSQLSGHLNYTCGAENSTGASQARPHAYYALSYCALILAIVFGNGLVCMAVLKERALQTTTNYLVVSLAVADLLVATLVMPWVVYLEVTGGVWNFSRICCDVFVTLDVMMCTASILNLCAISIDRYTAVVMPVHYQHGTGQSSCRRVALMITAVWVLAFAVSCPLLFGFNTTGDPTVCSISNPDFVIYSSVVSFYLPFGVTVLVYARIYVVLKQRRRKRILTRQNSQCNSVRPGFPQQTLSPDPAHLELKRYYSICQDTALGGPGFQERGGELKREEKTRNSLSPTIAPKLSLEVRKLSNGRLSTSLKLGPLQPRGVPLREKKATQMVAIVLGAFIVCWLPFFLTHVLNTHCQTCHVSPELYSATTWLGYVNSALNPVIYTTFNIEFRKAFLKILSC
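Cells expressing the human receptor were seeded at 1500 cells/well, incubated overnight at 37 degrees C in 5% CO2, then exposed to library compounds with dopamine controls for 90 minutes at 37 degrees C before luminescent detection.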
IL-1B inflam inh: qHTS for Inhibitors of Inflammasome Signaling: IL-1-beta AlphaLISA Primary Screen; THP-1 LPS/ATP IL-1B secretion, AlphaLISA, 16 h; active compounds read low; activity change, % at 57.5 µM; actives 4.7% (n = 360,000); AID 743279, 2014; in the data active = activity change below about -50%; inconclusive = mostly about -30% to -49%; also: % is scaled to controls: 0 for no effect and ±100 for the full control effect
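THP-1 cells pretreated 1 hr with compounds (up to 57.5 uM final), then stimulated with LPS (250 ng/mL final) plus ATP (1.25 mM final); secreted IL-1B measured by AlphaLISA after 16 hr, decreased signal indicating inhibition.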
DRD3 agonist: qHTS of D3 Dopamine Receptor Agonist: qHTS | D(3) dopamine receptor (Homo sapiens), P35462 | D3R DiscoveRx beta-arrestin cells, luminescence, 90 min | AID 652048, 2013 | actives 0.58% (n = 410,000) | max activation, %; in the data active = max activation above about 30%; also: 0% is about no effect
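Cells at 1500/well, incubated overnight, then treated with pinned compounds (dopamine as control) for 90 min at 37 degrees C. DiscoveRx reagent added for 30 - 60 minutes at room temperature; luminescence read.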
S2 tox: Viability Counterscreen for Primary qHTS for Inhibitors of ATXN expression; S2 cells (HEK-293 line with an ATXN2-luciferase reporter) viability, CellTiter-Fluor protease fluorescence, 24 h; Potency, µM (series often up to 56.7 µM), most hits filed as cytotoxic; actives 0.49% (n = 400,000); AID 651635, 2014; also: potency is read from the fitted curve at half-maximal effect; nearly all actives have a fitted effect of over 40% in size
a7 integrin act: qHTS for Activators of Integrin-Mediated Alleviation for Muscular Dystrophy; alpha7betagal myoblasts, beta-gal FDG fluorescence, 48 h; Potency, µM (series often up to 38.3 µM), inactives show at the highest dose activation, hits mostly activators; actives 0.064% (n = 350,000); AID 624291, 2012;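 also: potency is read from the fitted curve at half-maximal effect; 100% = response of the positive control SU9516; nearly all actives have a fitted effect of over 60% in size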
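Alpha7betagal+/- myoblasts (passage 13) were plated 16-24 hr, then exposed to compounds (1:260 dilution of DMSO stock) for 48 hours at 37C. After MPER lysis, β-galactosidase reporter activity was read as FDG fluorescence (ex 480/em 540) after 30 minutes.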
ATXN2 expr inh: Primary qHTS for Inhibitors of ATXN expression; HEK-293 ATXN2-luciferase reporter, luminescence, 24 h; Potency, µM (series often up to 57 µM), for the others: at the highest dose activity change, negative = inhibition, actives largely listed as inhibitors; actives 0.72% (n = 360,000); AID 1745845, 2022; also: potency is read from the fitted curve at half-maximal effect; % is scaled to controls: 0 for no effect and ±100 for the full control effect; nearly all actives have a fitted effect of over 55% in size
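qHTS (up to 57 uM final) was run with 24 h compound exposure of reporter cells at 37 °C. Each well was multiplexed: SteadyGlo luminescence measured ATXN2-luciferase expression after a fluorogenic Gly-Phe-AFC viability readout (25 uM final).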
Starred values were filed as active, the others as inactive; i = inactive; ? = inconclusive; . = no result shown; [ ] = remark or other dose. Unless noted, calls follow the shape of the dose curve; as a rule, active = well fitted curve in the direction sought with a large enough effect; inconclusive = small, poorly fitted or top-dose-only effect, or another doubt; inactive = no such curve, though single readings can be large; an effect the other way counts as inactive or inconclusive.

SMILES	DRD3 antagonist	IL-1B inflam inh	DRD3 agonist	S2 tox	a7 integrin act	ATXN2 expr inh
N#Cc1ccc(COc2cccnc2[N+](=O)[O-])cc1	-0.7	-7.6	-10.5	i	1.7%	0.2%
COc1cc(SC#N)ccc1N=Cc1c(C)[nH]n(-c2ccc(Cl)cc2)c1=O	-23.9	?	2.2	?	-9.3%	-34.1%
O=C(NCCC1CCCCN1S(=O)(=O)c1cccs1)C(=O)Nc1ccc(F)cc1 (stereo not drawn)	19.0	-62.8*	-0.1	i	-24.1%	-10.3%
Cc1cc(C)c2nc(N3CCCC(C(=O)NCc4ccccc4F)C3)sc2c1 (stereo not drawn)	.	.	9.5	.	.	.
O=C(N/N=C/c1ccc(O)c(O)c1)NC12CC3CC(CC(C3)C1)C2	-8.9	-81.7*	11.7	i	-24.2%	-15.3%
Oc1ccc(N=Nc2cccc(Cl)c2)cc1C=Nc1ccc(N2CCOCC2)cc1	-75.5*	-1.9	7.2	i	-16.1%	-24.6%
CCCCCN=Cc1c(C)[nH]n(-c2nc3ccccc3s2)c1=O	40.1	-20.4	28.1	i	2.2%	12.6µM*
NC(=O)C1(N2CCCCC2)CCN(Cc2ccc(Br)cc2)CC1	-114.7*	9.6	-21.0	i	-18.7%	.
O=C1CCC(C(=O)N2CCC(CCO)CC2)CN1Cc1ccc(Cl)cc1 (stereo not drawn)	13.1	9.4	0.5	?	-2.2%	-8.0%
COc1ccc(/C=C/C(=O)c2ccc(C(=O)/C=C/c3ccc(OC)c(OC)c3)cc2)cc1OC	-3.6	-24.8	2.0	i	-23.7%	?
Cc1ccc(NC(=O)CCC(=O)n2nc(C)cc2C)c(C)c1	5.4	4.4	1.1	i	21.0%	1.4%
O=C1C(CO)C(CO)C(CO)C1CO (stereo not drawn)	-5.5	-5.7	38.7*	i	-1.7%	-4.0%
Cc1cccc(C)c1C(O)c1ncc(-c2ccc(Cl)cc2)[nH]1 (stereo not drawn)	6.8	?	2.4	i	.	-16.9%
O=[N+]([O-])c1ccc(CN2CCOCCOCCOCC2)cc1	-10.1	17.5	-10.8	i	-0.6%	0.6%
CC(=O)Nc1ccc(CN(C)c2c(C)nc3ccc(C(=O)Nc4ccc(Cl)c(Cl)c4)cn23)cc1	-15.3	-53.4*	-16.5	?	.	0.0%
O=S(=O)(c1cccc2nsnc12)N1CCc2ccccc21	12.3	-7.3	11.6	i	9.4%	-0.4%
C=CC[C@@H](CC(=O)N(CCO)Cc1ccccc1)C(=O)N[C@@H](COC(=O)[C@@H](CC=C)Cc1ccc(F)cc1)Cc1ccccc1	19.9	-68.2*	3.0	?	-41.0%	?
CC(C)OC(=O)CSc1nnc(-c2ccc(Cl)cc2Cl)o1	-9.9	5.5	1.5	i	23.3%	-13.0%
C[C@@H](CSc1ccccc1)CN1CC[C@H](C(C)(C)C)CCC1=O	1.4	-11.3	0.5	i	-12.8%	-0.8%
CC1=C(C(=O)N(C)C)CC(CC(=O)NCc2cccc3ccccc23)C(=O)N1CCC1=CCCCC1 (stereo not drawn)	2.6	-19.2	1.6	?	-14.0%	-16.9%
CSc1ccccc1C(=O)NCCSc1ccc(C)cc1	0.0	26.0	-9.2	i	7.5%	-0.1%
CCc1cc(-c2n[nH]c(C)c2-c2ccc3c(c2)OCCO3)c(O)cc1O	.	.	.	.	.	6.11µM*
Cc1ccc(C)c(OCC(=O)Nc2ccccc2C(=O)NC2CC2)c1	6.1	69.5	-18.7	i	-7.4%	-1.9%
COc1ccc(N2CCN(CC(O)COCc3ccccc3)CC2)cc1 (stereo not drawn)	-9.7	-4.0	5.7	i	0.0%	2.3%
COc1ccc2[nH]c3c(c2c1)CCN1C(=O)C(CC(=O)NCCN2CCOCC2)C[C@H](C(=O)N2CCCCC2)[C@@]31CCc1ccccc1 (stereo partly drawn)	-9.2	3.4	30.3*	i	-4.9%	5.8%
SMILES	DRD3 antagonist	IL-1B inflam inh	DRD3 agonist	S2 tox	a7 integrin act	ATXN2 expr inh
Cc1cccc(C)c1C(O)c1ncc(-c2cccc3ccccc23)[nH]1 (stereo not drawn)	-75.7*	-11.4	0.8	i	.	-4.9%
O=C(C(=NNc1ccccc1)C(=S)Nc1ccccc1)c1ccccc1	-28.9	-19.3	-7.9	i	.	5.9%
Cc1ccccc1NC(=O)Cn1nnc(-c2ccc(N3CCOCC3)cc2)n1	27.8	15.0	4.5	i	-18.8%	-5.3%
COc1ccc(S(=O)(=O)N2CCC3CC2c2c(-c4ccc(C(F)(F)F)cc4)cccc23)cc1 (stereo not drawn)	6.2	10.4	51.8*	i	.	0.3%
N=c1n(CCO)c2ccccc2n1CCOc1ccc(Cl)cc1Cl	5.3	-102.0*	7.9	.	-45.3%	20µM*
C[C@]12CC[C@H](O)CC1=CCC1C2CC[C@@]2(C)C1CC[C@@H]2NC(=O)[C@@H](N)Cc1ccccc1 (stereo partly drawn)	-9.9	-96.4*	-5.7	?	-51.2%	?
COc1ccc(Oc2nc(C)cc(C)c2S(C)(=O)=O)cc1	8.0	11.5	1.4	i	22.9%	-10.5%
O=C(C1c2ccccc2C(=O)N2CCc3ccccc3C12)N1CCN(Cc2ccccc2)CC1 (stereo not drawn)	-11.6	-2.6	2.3	i	14.6%	-12.0%
O=C(O)CCCNC(=O)CCn1nnc2ccccc2c1=O	17.8	31.0	5.6	i	11.2µM*	.
CCCCCCCCn1c(=O)c(C(=O)OC)c(N)c2ccccc21	31.0	-95.4*	38.5*	?	-4.0%	-32.7%
CCOc1ccccc1C(=O)OCC(=O)Nc1ncc(C(F)(F)F)cc1Cl	29.7	1.4	16.8	i	9.9%	-6.7%
COc1ccc2[nH]c3c(c2c1)CCN1C(=O)C(CC(=O)NCCC2=CCCCC2)C[C@H](C(=O)N(C(C)C)C(C)C)[C@@]31C (stereo partly drawn)	-3.3	-58.9*	30.5*	?	-31.6%	?
N#C/C(=C\c1cccc([N+](=O)[O-])c1)C(=O)NCc1ccc(Cl)cc1	-13.7	-107.6*	-2.8	?	-60.8%	23.8µM*
Cc1c(CC(=O)NCCCC(=O)O)c(=O)oc2cc3c(cc12)CCC(C)(C)O3	9.2	0.0	4.5	i	10.5%	3.16µM*
O=C(N/N=C/c1cc(Br)c(Br)o1)c1cccnc1	-7.4	6.1	-3.8	i	-38.8%	-8.7%
Cc1cccc(NC(=O)CCc2ccccc2)c1	8.5	-14.1	1.6	i	-2.5%	24.0%
COc1ccccc1-c1cc2nc(-c3ccccc3)cc(N3CCN(C(=O)c4ccco4)CC3)n2n1	62.4	13.8	39.0*	?	13.2%	12.6µM*

Screening data from PubChem.
